High-throughput results deposited in PubChem BioAssay by National Center for Advancing Translational Sciences (NCATS).
A selection: hits, their analogues and other compounds. The true share with any hit is near 19%.
KB-V1 cytotox – kills drug-selected multidrug resistant KB-V1 cells. KB-V1 MDR cells viability, CellTiter-Glo, 72 h. Potency, µM (top dose mostly 46.1 µM), hits mostly cytotoxic. 3.4% of 400,000 active. AID 1347076; note: nearly all actives have a fitted effect of over 60% in size
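Luminescent ATP read-out (CellTiter-Glo, 10 min) measures survival of drug-selected KB-V1 MDR cells after 72 h, 37 degrees C compound exposure. Medium: phenol-red-free DMEM, 10% FBS. Values from fitted concentration-response curves.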
TDP1 cell noCPT – qHTS for Inhibitors of human tyrosyl-DNA phosphodiesterase 1 (TDP1): qHTS in cells in absence of CPT | DT40 Tdp1-/- hTDP1 cells, no CPT, ATP luminescence, 48 h | 15% of 420,000 active | AID 686978, 2013 | Potency, µM (highest dose often 46.2 µM), most hits filed as inhibitors; note: nearly all actives have a fitted effect of over 55% in size
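Readout: luminescence from CellTiter-Glo after 30 min in the dark at RT. Cells: DT40 Tdp1-/- with stable hTDP1, 400/well. Exposure: compounds alone, ≥48 hr, 37 °C.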
HT1080 IDH1KD tx – toxicity to HT-1080 IDH1 knockdown cells (counter line); HT-1080 IDH1 knockdown viability, ATP luminescence, 48 h; Potency, µM (top dose mostly 46.1 µM), hits mostly cytotoxic; 2% of 360,000 active
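Luminescent ATP read-out (CellTiter-Glo, 10 min at room temperature) after 48 h compound exposure at 37 °C gave viability of IDH1-knockdown HT-1080 cells. Activity was normalised to DMSO and cell-free wells, then fitted as concentration-response curves.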
HT1080-NT tox – kills 2HG-producing HT-1080-NT fibrosarcoma cells; HT-1080-NT fibrosarcoma viability, CellTiter-Glo ATP luminescence, 48 h; Potency, µM (doses to about 46.1 µM), most hits filed as cytotoxic; 1.6% of 360,000 active;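 note: NT is the 2HG producing partner of a matched IDH1 knockdown line; nearly all actives have a fitted effect of over 55% in size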
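Compounds were tested in concentration-response format on HT-1080-NT cells for 48 hours at 37 degrees C. Cell viability came from CellTiter-Glo luminescence; curves were classified by r2, response magnitude and activity.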
TDP1 cell CPT – DT40-hTDP1 cell growth loss with CPT | chicken DT40 Tdp1-/-;hTDP1 cells + 20 nM CPT, ATP luminescence, 48 h | Potency, µM (highest dose often 46.2 µM), actives largely listed as inhibitors | 12% of 420,000 active | AID 686979; note: nearly all actives have a fitted effect of over 55% in size
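Cell growth measured by CellTiter-Glo luminescence after a minimum 48 h, 37 C compound exposure with 20 nM CPT in Tdp1-knockout DT40 cells stably expressing hTDP1, seeded 400/well; qHTS titration format.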
KB-3-1 cytotox – KB-3-1 parental cell cytotoxicity | KB-3-1 viability, CellTiter-Glo ATP luminescence, 72 h | Potency, µM (doses to about 46.1 µM), usual class: cytotoxic | 1.4% of 400,000 active | AID 1347075; note: nearly all actives have a fitted effect of over 60% in size
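Multi-concentration cytotoxicity screen in KB-3-1 cells grown in DMEM lacking phenol red with 10% FBS. After 72 h at 37 °C with compound, ATP-dependent luminescence was recorded.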
Numbers stand for hits; - = inactive; ? = inconclusive; . = not tested or not shown; [ ] = another dose, or the depositor's remark. Calls come from the whole dose curve; as a rule, active = well fitted curve in the direction sought with a large enough effect; inconclusive = small, poorly fitted or top-dose-only effect, or another doubt; inactive = no such curve, though single readings can be large; an effect the other way counts as inactive or inconclusive.

SMILES | KB-V1 cytotox | TDP1 cell noCPT | HT1080 IDH1KD tx | HT1080-NT tox | TDP1 cell CPT | KB-3-1 cytotox
Cc1c(C(=O)NCc2ccccc2)oc2ccc(S(=O)(=O)N3CCC4(CC3)OCCO4)cc12 | - | 21µM | - | - | ? | -
COCCNC(=O)C1CC(c2ccc(C(F)(F)F)cc2)=NO1 (centres undefined) | - | ? | - | - | ? | -
COc1ccc(-n2c(C)c([N+](=O)[O-])c3ccc(O)c(CN4CCCCC4)c32)cc1 | - | ? | - | - | 16.4µM | -
Cc1cccc(N2CCN(C(=O)CSc3nc4ccccc4nc3N3CC(C)OC(C)C3)CC2)c1C (centres undefined) | ? | 4.1µM | - | - | 2.1µM | ?
COc1ccc(Cn2ccc3nc(C)c(C(=O)N4CCN(c5ccccc5OC)CC4)cc3c2=O)cc1 | - | 23µM | . | . | ? | ?
CC1=NN(C(=O)c2ccc(Cn3ccc([N+](=O)[O-])n3)cc2)C(O)(C(F)(F)F)C1 (centres undefined) | ? | - | - | - | - | -
COc1ccccc1NC(=O)CSc1nnc(CC(=O)Nc2ccccc2F)n1C | - | - | - | - | - | -
OCC1OC(n2cnc3c(/C=C(\O)c4ccccc4)ncnc32)C(O)C1O (centres undefined) | ? | 1.5µM | 15µM | ? | 1.3µM | ?
CC(CN1CCC(n2nccc2NC(=O)CCCc2ccccc2)CC1)c1ccccc1 (centres undefined) | - | ? | - | - | ? | -
COc1ccc(-c2oc3ccc(-c4cc(OC)c(OC)c(OC)c4)cc3c2C#Cc2ccccn2)cc1 | ? | ? | - | - | 18µM | -
Cc1ccc2[nH]c(C(=O)Nc3ccccc3)cc2c1 | - | ? | . | . | ? | -
Cc1ccccc1CNC(=O)C(=O)NCC(c1ccc2c(c1)OCO2)N1CCOCC1 (centres undefined) | - | - | . | . | - | -
O=C(C1CCCCC1)N(Cc1ccccc1)c1ccccn1 | - | ? | - | - | ? | -
CCc1nc2ccc(Cc3ccc4nc(CC)[nH]c4c3)cc2[nH]1 | - | 23µM | - | - | 13µM | ?
CCOc1cc(-c2cc(-c3ccc(C)cc3)nc(N)c2C#N)ccc1O | 8.2µM | 20.6µM | 12.6µM | 8.91µM | ? | 5.8µM
CCC1=C(c2ccc(C)cc2)S(=O)(=O)N=C1N1CCC(C(=O)NCCc2ccc(Cl)cc2)CC1 | - | 10µM | . | . | 13µM | 15µM
CC(NC(=O)c1ccc2c(c1)N(Cc1ccc(Cl)cc1)C(=O)c1ccccc1S2(=O)=O)c1ccccc1 (centres undefined) | - | - | . | . | - | -
COCCNC(=O)C1CCN(Cc2cc3ccccc3n2Cc2ccc(C)cc2)CC1 | - | 21µM | . | . | 16µM | -
CCOC(=O)N1CCN(c2ccc(Cl)cc2)CC1 | - | - | - | - | - | -
CCOC(=O)c1c(C)oc2ncnc(N3CCN(c4ccccc4)CC3)c12 | ? | 8.2µM | . | . | 8.2µM | -
COc1ccc(N2CCN(C(=O)c3ccc(CS(=O)c4cccc(C)c4)o3)CC2)cc1 (centres undefined) | - | 16µM | ? | ? | 18µM | ?
COCC(=O)Nc1cc([N+](=O)[O-])ccc1C | ? | ? | - | - | 23.1µM | -
O=C(CSc1nc(-c2ccccc2)no1)N1CCN(c2ccccc2F)CC1 | - | - | . | . | - | -
CCc1nc2ccc(C(=O)NCc3ccccc3OC)cn2c1N(CCC(C)C)CCN(C)C | ? | ? | ? | ? | ? | -
Cc1ccc(NC(=O)C(C)Sc2nnc3n2CCCCC3)cc1S(=O)(=O)N1CCOCC1 (centres undefined) | - | - | - | - | - | -
SMILES | KB-V1 cytotox | TDP1 cell noCPT | HT1080 IDH1KD tx | HT1080-NT tox | TDP1 cell CPT | KB-3-1 cytotox
O=C(CSc1ncn[nH]1)Nc1nc(-c2ccccc2)cs1 | - | - | - | - | - | -
O=C(/C=C/c1ccc([N+](=O)[O-])cc1)N(c1ccccn1)C1CCCCC1 | - | ? | - | - | ? | -
O=C(NNC(=S)NCc1ccccc1)c1ccccc1OC(F)F | - | - | - | - | - | -
CC(=O)Nc1ccc(CNc2nc(NCc3cccs3)nc3ccsc23)cc1 | - | - | ? | ? | - | -
CCn1c(CNC(=O)c2cccc(C)c2)nnc1SCC(=O)N1CCOCC1 | - | - | - | - | - | -
COc1ccc(CC(N)c2csc(NC(=O)c3cccc(OC(F)(F)F)c3)n2)cc1 (centres undefined) | ? | 12µM | 21µM | 21µM | 15µM | ?
CCc1ccc(NC(=S)N(Cc2ccccc2)Cc2ccccn2)cc1 | - | 4.61µM | ? | ? | 11.6µM | -
Cc1ccc(C(=O)OCC(=O)NNC(=O)COc2ccc(Cl)cc2)c(O)c1 | - | - | - | - | - | -
CCC/C(=N/NC(=O)c1csc(C)c1C)c1ccc(Cl)s1 | - | - | - | - | - | -
Cc1cc(-c2ccc(C)c(S(=O)(=O)NCc3cccs3)c2)on1 | ? | 14.6µM | . | . | 11.6µM | ?
O=C(Nc1ccc(-c2nc3cc(NC(=O)c4cccs4)ccc3o2)cc1)c1cccs1 | ? | 13µM | - | - | 11µM | ?
COc1cccc(CNC(=O)Cn2cc3c(n2)-c2c(oc(C(=O)N4CCOCC4)c2C)CC3)c1 | . | 21µM | . | . | 18µM | .
COc1ccc(CCN2CCCC(CN(C)Cc3cccc(OC)c3)C2)cc1 (centres undefined) | - | ? | ? | ? | ? | -
CC1=C(C(=O)N2CCOCC2)CC(CC(=O)NC2CCCCC2)C(=O)N1Cc1ccc(F)cc1 (centres undefined) | - | - | - | - | - | -
Cc1ccc(NC(=O)c2oc3ccc(S(=O)(=O)N4CCOCC4)cc3c2C)cc1C | - | - | - | - | ? | -
O=C(CSc1nc2c(oc3ccccc32)c(=O)n1-c1ccccc1)Nc1ccccc1F | - | ? | . | . | ? | -
Cc1ccc(-c2ccc(SCC(=O)c3ccccc3)nn2)cc1 | - | ? | - | - | - | -
CSc1ccc(CNC(=O)c2cc3c(=O)n(Cc4ccco4)ccc3nc2C)cc1 | . | 23.1µM | . | . | 29.1µM | .
c1ccc2c3c([nH]c2c1)CCCC3 | - | ? | . | . | - | -
Cc1ccc(OCC(=O)Nc2sc3c(c2C#N)CC(C)(C)NC3(C)C)cc1 | - | ? | ? | 21µM | ? | -
CC(C)Oc1cccc(C(=O)C2CCCN(Cc3ccc4nonc4c3)C2)c1 (centres undefined) | ? | - | - | - | - | -
